Measured values taken from the supplement of paper PMC6992640.
± gives the standard deviation of the averaged measurements.

What was measured:
Experiment in all cases: cell viability (% of vehicle); higher = less cytotoxic
Conditions in all cases: 10 µM; 72 h
HCI01 = test system: HCI01 (cells of a triple-negative basal-like breast cancer xenograft)
HCI03 = test system: HCI03 (cells of an ER-positive luminal breast cancer xenograft)
HCI09 = test system: HCI09 (cells of a triple-negative luminal androgen receptor type breast cancer xenograft)
HCI11 = test system: HCI11 (cells of an ER-positive luminal breast cancer xenograft)
HCI13 = test system: HCI13 (cells of an ER-positive luminal breast cancer xenograft)
HCI16 = test system: HCI16 (cells of a triple-negative basal-like breast cancer xenograft)
UCD52 = test system: UCD52 (cells of a triple-negative basal-like breast cancer xenograft)
WHIM2 = test system: WHIM2 (cells of a triple-negative basal-like breast cancer xenograft)
WHIM30 = test system: WHIM30 (cells of a triple-negative basal-like breast cancer xenograft)
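Note: PDX cells carrying CMV promoter-driven luciferase, viability read as total photon flux per second by IVIS imaging following D-luciferin, vehicle control 0.1% DMSO.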

| SMILES | cell viability (HCI01) | cell viability (HCI03) | cell viability (HCI09) | cell viability (HCI11) | cell viability (HCI13) | cell viability (HCI16) | cell viability (UCD52) | cell viability (WHIM2) | cell viability (WHIM30) |
| --- | --- | --- | --- | --- | --- | --- | --- | --- | --- |
| Cl.O=C(c1ccc(OCCN2CCCCC2)cc1)c1c(-c2ccc(O)cc2)sc2cc(O)ccc12 [Raloxifene HCl] | 163 ± 35 | 71.2 | 33.7 ± 1.3 | 116 | 50.8 ± 3 | 182 | 80.5 ± 3.9 | 44 ± 7.1 | 156.6 ± 1.1 |
| Nc1ccn(C2OC(CO)C(O)C2O)c(=O)n1 (configuration not stated) [Cytidine] | 101 ± 36 | 131 | 98.9 ± 9.3 | 105 | 87.1 ± 7 | 122 | 92.5 ± 19 | 108 ± 18 | 146 ± 29 |
| CC(CCC(=O)O)C1CCC2C3C(O)CC4CC(O)CCC4(C)C3CCC12C (configuration not stated) [Ursodiol] | 90.9 ± 70 | 150 | 100.8 ± 0.88 | 95.2 | 126 ± 9.4 | 124 | 89.82 ± 0.32 | 111 ± 9.3 | 155 ± 12 |
| Cc1cccc(Nc2ccccc2C(=O)O)c1C [Mefenamic Acid] | 103 ± 23 | 102 | 118 ± 43 | 98.1 | 113 ± 6.7 | 90.9 | 94.4 ± 5.6 | 109 ± 6 | 112 ± 1.5 |
| Nc1cc(C(Cl)=C(Cl)Cl)c(S(N)(=O)=O)cc1S(N)(=O)=O [Clorsulon] | 107 ± 17 | 108 | 125 ± 47 | 106 | 194 ± 11 | 169 | 116 ± 11 | 112 ± 14 | 152 ± 7.4 |
| CC#CCn1c(N2CCCC(N)C2)nc2c1c(=O)n(Cc1nc(C)c3ccccc3n1)c(=O)n2C (configuration not stated) [Linagliptin (BI-1356)] | 160 ± 22 | 108 | 95.4 ± 7.2 | 142 | 105 ± 6.1 | 179 | 136 ± 2.3 | 111 ± 1.3 | 167 ± 7.3 |
| CC(=O)Oc1ccccc1C(=O)O [Aspirin (Acetylsalicylic acid)] | 174 ± 16 | 107 | 98.5 ± 3.8 | 136 | 148 ± 30 | 151 | 142 ± 13 | 101 ± 16 | 160 ± 23 |
| C=C1c2cccc(O)c2C(O)=C2C(=O)C3(O)C(O)=C(C(N)=O)C(=O)C(N(C)C)C3C(O)C12.Cl (configuration not stated) [Methacycline HCl] | 114 ± 4.2 | 128 | 104 ± 5.9 | 81.8 | 140 ± 12 | 158 | 111 ± 5.5 | 94.3 ± 2 | 121 ± 2.4 |
| NS(=O)(=O)NCC/N=C1\NON\C1=C(\N=O)Nc1ccc(F)c(Br)c1 | 105 ± 6.8 | 99 | 35 ± 8.5 | 96.4 | 66.5 ± 1.4 | 112 | 57.5 ± 3.6 | 88.9 ± 9.7 | 96.2 ± 6 |
| CC(Nc1ncnc2nc[nH]c12)c1cc2cccc(Cl)c2c(=O)n1-c1ccccc1 (configuration not stated) | 91.5 ± 1.5 | 53.1 | 71.9 ± 26 | 66.4 | 45.8 ± 4.9 | 81.8 | 67.3 ± 1.7 | 51.1 ± 15 | 95.3 ± 2.1 |
| CCCCC(=O)N(Cc1ccc(-c2ccccc2-c2nn[nH]n2)cc1)C(C(=O)O)C(C)C (configuration not stated) [Valsartan] | 112 ± 6 | 118 | 118 ± 24 | 97.2 | 116 ± 24 | 119 | 108 ± 10 | 101 ± 16 | 199 ± 25 |
| Cl.NC(N)=NC(=O)c1nc(Cl)c(N)nc1N.O.O [Amiloride HCl dihydrate] | 99.2 ± 7.3 | 102 | 121 ± 1.5 | 89.4 | 102 ± 8.4 | 115 | 96.35 ± 0.8 | 86 ± 16 | 114 ± 8.2 |
| Cc1ncc([N+](=O)[O-])n1CCO [Metronidazole] | 91.9 ± 32 | 135 | 90.8 ± 28 | 89.6 | 104 ± 9 | 133 | 77.3 ± 7.2 | 81 ± 16 | 131 ± 4.7 |
| Cc1c(C(=O)Nc2ccc(N3CC(C)OC(C)C3)nc2)cccc1-c1ccc(OC(F)(F)F)cc1 (configuration not stated) [LDE225 (NVP-LDE225,Erismodegib)] | 98.3 ± 17 | 119 | 66.8 ± 2.4 | 80.7 | 69.7 ± 4.5 | 94.8 | 80.8 ± 1.8 | 97.5 ± 14 | 86.1 ± 7.6 |
| Cc1cc(=O)[nH]c(=S)[nH]1 [Methylthiouracil] | 97.2 ± 29 | 119 | 94.7 ± 16 | 93.8 | 119 ± 2.5 | 115 | 92.7 ± 7.9 | 80.6 ± 8.1 | 139 ± 5.5 |
| CC1(C(=O)[O-])CCC2(C)CCC3(C)C(=CC(=O)C4C5(C)CCC(OC(=O)CCC(=O)[O-])C(C)(C)C5CCC43C)C2C1.[Na+].[Na+] (configuration not stated) [Carbenoxolone disodium] | 84.3 ± 8 | 122 | 89.2 ± 4.5 | 103 | 129 ± 87 | 108 | 82.3 ± 1.7 | 108 ± 11 | 97.9 ± 2.5 |
| CC(O)C1C(=O)N2C(C(=O)O)=C(SC3CNC(CNS(N)(=O)=O)C3)C(C)C12.O (configuration not stated) [Doripenem Hydrate] | 103 ± 1.4 | 91.1 | 95.9 ± 7 | 84.3 | 84.8 ± 5.9 | 95.3 | 89.1 ± 5.5 | 93.6 ± 7.5 | 109 ± 5.1 |
| CC(C)(C)NCC(O)COc1cccc2c1CCC(O)=N2.Cl (configuration not stated) [Carteolol HCl] | 96.4 ± 13 | 144 | 97.3 ± 14 | 110 | 123 ± 1.9 | 115 | 114 ± 3.5 | 87.3 ± 17 | 116.5 ± 0.86 |
| CNC1C(OC2C(OC3C(O)C(O)C(N=C(N)N)C(O)C3N=C(N)N)OC(C)C2(O)C=O)OC(CO)C(O)C1O.CNC1C(OC2C(OC3C(O)C(O)C(N=C(N)N)C(O)C3N=C(N)N)OC(C)C2(O)C=O)OC(CO)C(O)C1O.O=S(=O)(O)O.O=S(=O)(O)O.O=S(=O)(O)O (configuration not stated) [Streptomycin sulfate] | 82.6 ± 31 | 97.7 | 84.6 ± 5.9 | 82.9 | 90 ± 1.7 | 103 | 84.1 ± 3.6 | 81.8 ± 12 | 86.6 ± 7.4 |

| SMILES | cell viability (HCI01) | cell viability (HCI03) | cell viability (HCI09) | cell viability (HCI11) | cell viability (HCI13) | cell viability (HCI16) | cell viability (UCD52) | cell viability (WHIM2) | cell viability (WHIM30) |
| --- | --- | --- | --- | --- | --- | --- | --- | --- | --- |
| Cc1cnc(C(=O)NCCc2ccc(S(=O)(=O)NC(=O)NC3CCCCC3)cc2)cn1 [Glipizide] | 104 ± 16 | 128 | 106 ± 16 | 108 | 93.1 ± 1.8 | 99.1 | 83.6 ± 5.6 | 87.2 ± 11 | 138 ± 12 |
| Cc1ccnc2c1NC(=O)c1cccnc1N2C1CC1 [Nevirapine] | 112 ± 2.5 | 105 | 122 ± 49 | 113 | 96.5 ± 3.9 | 96 | 96.8 ± 6.9 | 93.1 ± 23 | 130 ± 5.6 |
| O=C1CN(/N=C/c2ccc(-c3ccc([N+](=O)[O-])cc3)o2)C([O-])=N1.[Na+] [Dantrolene, sodium salt] | 98.7 ± 15 | 174 | 83.5 ± 7.8 | 99.1 | 105 ± 9.9 | 110 | 92.4 ± 4.7 | 104 ± 4 | 130 ± 7.4 |
| CC12CC3CC(C)(C1)CC(N)(C3)C2.Cl [Memantine hydrochloride] | 88.8 ± 14 | 146 | 104 ± 13 | 99.3 | 116 ± 3.6 | 98.2 | 92.37 ± 0.13 | 88.1 ± 15 | 156 ± 21 |
| CCCCS(=O)(=O)NC(Cc1ccc(OCCCCC2CCNCC2)cc1)C(=O)O.Cl.O (configuration not stated) [Tirofiban hydrochloride monohydrate] | 119 ± 1.7 | 123 | 107 ± 8.2 | 106 | 135 ± 8.5 | 101 | 91.9 ± 7.1 | 99.1 ± 24 | 113 ± 22 |
| O=C(O)C=CC(=O)O.OCCOCCN1CCN(C2=Nc3ccccc3Sc3ccccc32)CC1.OCCOCCN1CCN(C2=Nc3ccccc3Sc3ccccc32)CC1 [Quetiapine Fumarate] | 186 ± 14 | 91.6 | 81.6 ± 5.6 | 123 | 83 ± 0.84 | 163 | 78.8 ± 2 | 128 ± 7 | 154 ± 6.5 |
| CN(C)C(=O)COC(=O)Cc1ccc(OC(=O)c2ccc(N=C(N)N)cc2)cc1.CS(=O)(=O)O [Camostat Mesilate] | 105 ± 24 | 133 | 85.2 ± 6.6 | 70.7 | 109 ± 5.7 | 112 | 99.8 ± 6.7 | 108 ± 5.9 | 110 ± 5.2 |
| CCOc1ccc2ccccc2c1C(=O)NC1C(=O)N2C1SC(C)(C)C2C(=O)[O-].O.[Na+] (configuration not stated) [Nafcillin Sodium] | 107 ± 8.4 | 139 | 109 ± 6 | 110 | 117 ± 9.9 | 105 | 96.1 ± 8.5 | 101 ± 3.8 | 140 ± 11 |
| NCCS(=O)(=O)O [Taurine] | 105 ± 23 | 119 | 101 ± 18 | 86.6 | 61.4 ± 7.8 | 115 | 75.92 ± 0.27 | 109 ± 19 | 115 ± 9.7 |
| CCC1=C(C)CN(C(=O)NCCc2ccc(S(=O)(=O)NC(=O)NC3CCC(C)CC3)cc2)C1=O (configuration not stated) [Glimepiride] | 158 ± 17 | 123 | 86.6 ± 14 | 147 | 93.2 ± 11 | 158 | 129 ± 3.5 | 105 ± 6.7 | 164.4 ± 0.77 |
| COc1ccc(CN(CCN(C)C)c2ccccn2)cc1.O=C(O)/C=C\C(=O)O [Mepyramine maleate] | 93.8 ± 18 | 133 | 88.5 ± 12 | 93.9 | 85.6 ± 8.7 | 107 | 112 ± 8.7 | 94.4 ± 8.4 | 111 ± 6 |
| CC(C)C(=O)Nc1ccc([N+](=O)[O-])c(C(F)(F)F)c1 [Flutamide] | 136 ± 7.3 | 139 | 71.8 ± 8 | 125 | 97.9 ± 8.4 | 78.4 | 78.9 ± 5.1 | 112 ± 33 | 116 ± 6.6 |
| N=C(NCCCCCCNC(=N)NC(=N)Nc1ccc(Cl)cc1)NC(=N)Nc1ccc(Cl)cc1 [Chlorhexidine digluconate] | 77.9 ± 12 | 118 | 60.1 ± 19 | 76 | 68.6 ± 2 | 112 | 98.5 ± 24 | 48.8 ± 1.5 | 103 ± 6 |
| C1CNCCN1.C[C@@]12CC[C@H]3c4ccc(OS(=O)(=O)O)cc4CC[C@H]3[C@H]1CCC2=O [Estropipate] | 89.8 ± 7.5 | 173 | 81.6 ± 11 | 95.3 | 159 ± 20 | 104 | 104.03 ± 0.037 | 91.3 ± 27 | 98.27 ± 0.36 |
| Cc1c(OCC(F)(F)F)ccnc1CS(=O)c1nc2ccccc2[nH]1 (configuration not stated) [Dexlansoprazole] | 188 ± 46 | 149 | 94.9 ± 51 | 134 | 188 ± 57 | 170 | 143 ± 8.5 | 173 ± 16 | 186 ± 9.4 |
| O=C([C@H](CCC/N=C(N)/N)NS(=O)(C1=C2NC[C@H](C)CC2=CC=C1)=O)N3[C@@H](C(O)=O)C[C@H](C)CC3 [Argatroban] | 116 ± 7.1 | 130 | 98 ± 6.5 | 116 | 95.2 ± 6 | 96.6 | 80.3 ± 7.5 | 98.9 ± 18 | 132 ± 14 |
| CCCCOc1ccc(OCCCN2CCOCC2)cc1.Cl [Pramoxine HCl] | 137.9 ± 0.65 | 103 | 92.4 ± 8.4 | 112 | 83.5 ± 24 | 116 | 79.6 ± 6 | 166 ± 12 | 133 ± 23 |
| CO/C(O)=N/[C@H](C(=O)N1CC2(CC2)C[C@H]1c1ncc(-c2ccc3c(c2)C(F)(F)c2cc(-c4ccc5nc([C@@H]6[C@H]7CC[C@H](C7)N6C(=O)[C@@H](/N=C(\O)OC)C(C)C)[nH]c5c4)ccc2-3)[nH]1)C(C)C [Ledipasvir] | 103 ± 1.7 | 94.4 | 55.6 ± 3.8 | 80.6 | 99 ± 8.5 | 72.3 | 73.6 ± 4.1 | 64.9 ± 9.5 | 104 ± 1.1 |
| CC(C(=O)O)c1ccc2c(c1)Cc1cccnc1O2 (configuration not stated) [Pranoprofen] | 113 ± 13 | 128 | 93.6 ± 16 | 78.6 | 123 ± 16 | 125 | 98.8 ± 19 | 110 ± 3.3 | 111 ± 22 |
